Measured values as given in the supplement of paper PMC6607015.
Where a name gives a salt, the structure may show the parent alone.

Assays:
Details in all cases: compound concentration in added solution (µM; 5 µl added to 20 µl cells): 10; 18 h
A431 [1] = assay: LBPA endosome anti-LBPA integrated intensity (sum per cell), Z-score; higher = more LBPA staining
Method in brief: (§1)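 Z-scores normalised in AcuityXpress are given for per-cell integrated LBPA or filipin intensity, measured whole-cell or within LBPA endosomes by MetaXpress segmentation. Cells (HeLa MZ or A431, 3,500 per well in 20 µl) were seeded onto 5 µl of 10 µM compound solution in duplicate 384-well imaging plates and fixed in 4% PFA after 18 h.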

HeLa MZ [2] = assay: as above
Method in brief: as §1

A431 [3] = assay: whole-cell filipin (free cholesterol) integrated intensity, Z-score; higher = more cholesterol staining
Method in brief: as §1

HeLa MZ [4] = assay: as above
Method in brief: as §1

A431 [5] = assay: filipin (cholesterol) integrated intensity within LBPA endosomes, Z-score; higher = more cholesterol in LBPA endosomes
Method in brief: as §1

HeLa MZ [6] = assay: as above
Method in brief: as §1

| SMILES | LBPA endosome anti-LBPA integrated intensity (z-score) (A431 [1]) | LBPA endosome anti-LBPA integrated intensity (z-score) (HeLa MZ [2]) | whole-cell filipin (z-score) (A431 [3]) | whole-cell filipin (z-score) (HeLa MZ [4]) | filipin (z-score) (A431 [5]) | filipin (z-score) (HeLa MZ [6]) |
| --- | --- | --- | --- | --- | --- | --- |
| CCC(C)n1ncn(-c2ccc(N3CCN(c4ccc(OCC5COC(Cn6cncn6)(c6ccc(Cl)cc6Cl)O5)cc4)CC3)cc2)c1=O (stereo not given) [Itraconazole] | 1.31 | 0.474 | 2.3 | 2.36 | 2.02 | 1.87 |
| Cn1c(=O)c2c(ncn2CC(O)CO)n(C)c1=O (stereo not given) [Diprophylline] | -0.55 | -0.754 | -0.617 | -0.852 | -0.554 | -0.628 |
| CN(C)CCOC(=O)C(c1ccccc1)C1(O)CCCC1 (stereo not given) [Cyclopentolate hydrochloride] | -0.331 | 0.664 | 0.119 | -0.332 | -0.39 | -0.209 |
| CCN(CCO)CCCC(C)Nc1ccnc2cc(Cl)ccc12 (stereo not given) [Hydroxychloroquine sulfate] | 0.14 | 1.98 | -0.556 | 0.249 | -0.241 | 0.821 |
| CCCc1cc(=O)[nH]c(=S)[nH]1 [Propylthiouracil] | -0.571 | -0.555 | -0.7 | -0.496 | -0.538 | -0.457 |
| Cc1cc(NC(=O)C2=C(O)c3ccccc3S(=O)(=O)N2C)no1 [Isoxicam] | -0.656 | -1.14 | -0.786 | -0.746 | -0.604 | -0.633 |
| CCN(CC)Cc1cc(Nc2ccnc3cc(Cl)ccc23)ccc1O [Amodiaquin dihydrochloride dihydrate] | 2.13 | 2.23 | 0.894 | -0.209 | 1.78 | 1.72 |
| Clc1ccc(C(Cn2ccnc2)OCc2csc3c(Cl)cccc23)c(Cl)c1 (stereo not given) [Sertaconazole nitrate] | -0.364 | 1.08 | 0.486 | 1.1 | -0.139 | 0.708 |
| CCn1nc(C(=O)O)c(=O)c2cc3c(cc21)OCO3 [Cinoxacin] | -0.298 | 0.452 | -0.393 | -0.0614 | -0.442 | -0.322 |
| CC(C)(O/N=C(\C(=O)N[C@@H]1C(=O)N2C(C(=O)[O-])=C(C[n+]3ccccc3)CS[C@H]12)c1csc(N)n1)C(=O)O [Ceftazidime pentahydrate] | -0.536 | -0.783 | -0.451 | -0.099 | -0.531 | -0.437 |
| C[C@H]1C[C@@H]2[C@H]([C@@H](O)C[C@@]3(C)[C@H]2CC[C@]3(O)C(=O)CO)[C@@]2(C)C=CC(=O)C=C12 [Methylprednisolone, 6-alpha] | -0.113 | 0.0903 | -0.236 | -0.329 | -0.297 | -0.497 |
| O=C(NCC1CCCCN1)c1cc(OCC(F)(F)F)ccc1OCC(F)(F)F (stereo not given) [Flecainide acetate] | 0.848 | 1.72 | 1.08 | 0.76 | 0.948 | 0.836 |
| CN(C(=O)CN(CCO)CC(=O)N(C)C(C)(C)Cc1ccccc1)C(C)(C)Cc1ccccc1 [Oxethazaine] | 1.71 | 0.996 | 1.26 | 0.298 | 1.53 | 2.17 |
| Cc1cccc(Nc2ccncc2S(=O)(=O)NC(=O)NC(C)C)c1 [Torsemide] | -0.347 | -0.115 | 0.00281 | 0.228 | -0.452 | -0.394 |
| S=c1[nH]cnc2nc[nH]c12 [Mercaptopurine] | -0.731 | -1.06 | -0.622 | -1.37 | -0.742 | -0.984 |
| CC[N+](C)(CC)CCC[n+]1c(-c2ccccc2)c2cc(N)ccc2c2ccc(N)cc21 [Propidium iodide] | -0.615 | -1.77 | -0.548 | -0.836 | -0.56 | -0.527 |
| CCN(CC)CCOC(=O)C1(C2CCCCC2)CCCCC1 [Dicyclomine hydrochloride] | -0.0951 | 0.203 | 0.137 | -0.144 | 0.0207 | 0.0362 |
| COc1ccc2[nH]c([S+]([O-])Cc3ncc(C)c(OC)c3C)nc2c1 (stereo not given) [Omeprazole] | -0.534 | -0.664 | -0.421 | -0.0929 | -0.508 | -0.373 |
| N#Cc1ccc(C(c2ccc(C#N)cc2)n2cncn2)cc1 [Letrozole] | -0.371 | 0.276 | 0.375 | 0.337 | -0.552 | -0.548 |
| CCOc1ccccc1OC(c1ccccc1)C1CNCCO1 (stereo not given) [Reboxetine mesylate] | -0.315 | 0.133 | -0.477 | -0.595 | -0.205 | -0.384 |
